Shown is part of a subset that was picked to be rich in hits.
HIV RNase H inh-1: inhibitors of HIV-1 reverse transcriptase RNase H | RT-RNase H RNA/DNA duplex cleavage, fluorescence | P04585 | actives 1.9% (n = 65,000) | inhibition, % at 10 µM; in the data active = inhibition above about 50%
RmlCD inh mix: RmlC/RmlD inhibition, mixture screen; RmlC/RmlD coupled enzyme inhibition, 384-well mixture HTS; actives 0.39% (n = 110,000); inhibition, % at 5.5 µM; in the data active = inhibition above about 30%, passing the limit was not always enough; inconclusive = no clear call, values can overlap the other calls
HIV RNase H inh-2: confirmation of HIV-1 reverse transcriptase RNase H inhibitors. inhibition, % at 10 µM. shares compounds with HIV RNase H inh-1. actives 39% (n = 1,000). Recombinant RT RNase H, fluorescent RNA/DNA duplex cleavage. AID 651; in the data active = inhibition above about 48%; inconclusive = no clear call, values can overlap the other calls
The depositor's hits bear a star; i = inactive; ? = inconclusive; / = not tested or not shown.

SMILES	HIV RNase H inh-1	RmlCD inh mix	HIV RNase H inh-2
O=c1c2ccccc2nc(CN2CCOCC2)n1-c1ccccc1F	-5.6	4.0	/
Cc1cccc(C)c1OCC(=O)Nc1cccc(-c2nnc(-c3ccccc3)o2)c1	1.8	6.2	/
N#Cc1cc2c(=O)n3ccccc3nc2n(CCN2CCOCC2)c1=O	-14.0	/	/
COc1ccc(OC)c(NC(=O)c2cc(-c3cc(Cl)ccc3O)n[nH]2)c1	24.4	3.8	/
COc1cccc(-c2cc(C(=O)Nc3ccc(OC)c(OC)c3)no2)c1	-2.9	-10.5	/
Cn1c(=O)c(=O)n(C)c2cc(S(=O)(=O)N3CCOCC3)ccc21	-21.5	0.1	/
CCn1c2ccccc2c2nnc(SCc3ccccc3)nc21	-34.3	-2.0	/
Cc1cc(O)c(C(C)C)cc1N=C1CSC(=O)N1	66.9*	8.4	?
CCCCS/C(=C(/C#N)C(N)=O)c1cc2c([nH]1)CCCC2	81.1*	-10.0	-0.2
Cc1ccc(OCc2nnc(SCC(=O)N3CCOCC3)n2C)cc1	2.6	-6.0	/
COc1cccc(-c2nc3n(n2)C(c2cccs2)C(C(=O)Nc2cccnc2)=C(C)N3)c1 (stereo unspecified)	1.1	5.8	/
CC1(C)Cc2c(C#N)c(N)sc(=S)c2CO1	82.2*	8.9	40.2
COC(=O)C1=CNC=C(C(=O)OC)C1c1ccc(Cl)cc1	-27.0	-24.1	/
COc1ccc(S(=O)(=O)N2CCC(O)(c3ccc4c(c3)OCO4)CC2)cc1	-5.3	i	/
COC(=O)[C@@H]1C[C@@]2(O)[C@@H](O)[C@@H](O)[C@@H](O)C[C@H]2N1Cc1ccc(-c2ccccc2)cc1	/	-9.2	/
COc1ccc(CC(=O)Nc2ccc(-c3noc(-c4cccc(OC)c4)n3)cc2)cc1	79.1*	6.6	62.4*
Cc1nn(Cc2ccc([N+](=O)[O-])cc2)c(=O)n1-c1ccccc1	/	-4.7	/
CSc1nnc2c(n1)OC(C)=Nc1ccccc1-2	-12.4	-6.2	/
CC(=O)Oc1ccc(N2C(=O)C3C(C2=O)C2(C)C=CC3(C)O2)cc1 (stereo unspecified)	55.7*	-9.5	43.1
CCCCN(C)C(=O)c1coc(=O)c2ccccc12	-5.7	1.5	/
O=C(NC1CCCCC1)c1sc(=S)n2c1[nH]c(=O)c1ccccc12	74.0*	11.5	58.5*
Brc1ccccc1-c1nnc2sc(-c3ccc4c(c3)OCCO4)nn12	-85.9	3.2	/
COc1ccc(C)cc1NC(=O)c1cc2cc3ccc(C)cc3nc2o1	0.8	-5.4	/
CC(C)Oc1ccc(-c2nn(-c3ccccc3)cc2/C=c2\sc3ncnn3c2=O)cc1	70.2*	/	?
Cc1ccc(-c2nn3c(C)nnc3s2)cc1NC(=O)c1ccc(-c2cccc(Cl)c2)o1	34.0	-5.0	/
SMILES	HIV RNase H inh-1	RmlCD inh mix	HIV RNase H inh-2
COc1ccccc1NC(=O)c1cc2ccccc2o/c1=N\O	89.5*	18.7	-3.9
Cc1ccc(-n2c(N)c(C(=O)N3CCCCC3)sc2=S)cc1	94.8*	6.9	74.9*
c1ccc(CCc2nn3c(Cc4ccccc4)nnc3s2)cc1	89.8*	-9.6	20.1
CN1/C(=N\O)c2cccc3cccc1c23	61.4*	15.7	1.7
CC(NC(=O)Nc1nnc(C(F)(F)F)s1)N1C(=O)C2C3C=CC(C3)C2C1=O (stereo unspecified)	-7.8	6.0	/
CCCc1cc(C(F)(F)F)c(C#N)c(=O)[nH]1	/	17.7	/
CC(C)(C)c1ccc(O)c(N)c1	86.1*	3.8	?
CCN(CC)C(=O)c1cc2c(=O)n3ccccc3nc2s1	-16.8	27.3	/
COc1cc(O)c(C(CC(=O)N2CCN(c3ccccc3)CC2)c2ccc(N(C)C)cc2)c(OC)c1 (stereo unspecified)	/	9.1	/
COc1ccc(CCNC(=O)c2c(O)c3cccc4c3n(c2=O)CC4)cc1	83.5*	-25.9	67.2*
O=C(O)C1C2C=CC(O2)C1C(=O)Nc1ccc(S(=O)(=O)Nc2ccccc2)cc1 (stereo unspecified)	58.0*	/	15.5
Cc1cc(NC(=O)CSc2nnc(-c3ccc4c(c3)OCCO4)o2)no1	-12.8	-0.7	/
CCCOc1c(OC)cccc1C1CC(=O)Nc2cc(OC)c(OC)c(OC)c21 (stereo unspecified)	65.5*	-15.8	35.0
COCCOc1ccc(C(F)(F)F)cc1NC(=O)COC(=O)c1c(C)noc1C	-3.6	-1.3	/
CCCNC(=O)c1c(NC(=O)C2COc3ccccc3O2)sc2c1CCCC2 (stereo unspecified)	/	7.3	/
COc1ccc(-c2cc(C(=O)Nc3cc(OC)c(OC)c(OC)c3)no2)cc1OC	80.0*	-6.6	24.7
CN1C(=O)SC(Nc2ccc(F)cc2)C1=O (stereo unspecified)	-10.5	-0.5	/
CCOC(=O)c1c(C2COc3ccccc3O2)csc1NC(=O)c1ccco1 (stereo unspecified)	96.7*	-33.3	54.2*
Cc1ccc(S(=O)(=O)N2CCN(CC(=O)NC3CCCc4ccccc43)CC2)cc1C (stereo unspecified)	/	-7.5	/
c1ccc(-c2cnc(-c3cccnc3)o2)cc1	-44.0	19.8	/
Cc1ccc(-c2c3c([nH]c(=S)c2C#N)CCCC3)o1	87.3*	-1.8	32.0
NC(=O)c1c(N)sc2c1CCCC2	35.4	-6.5	/
CSc1ccc(NC(=O)NCCCN2CCN(c3ccccc3F)CC2)cc1	52.8*	-9.6	30.7
Cn1cnnc1SCC(=O)Nc1sc2c(c1C(N)=O)CCC2	75.4*	1.7	11.0
Cn1cnnc1SCC(=O)Nc1ccccc1	-4.6	4.8	/
SMILES	HIV RNase H inh-1	RmlCD inh mix	HIV RNase H inh-2
O=C(c1ccc(Br)o1)N1CCN=C1SCc1cccnc1	-7.4	-13.4	/
Cc1ccc(-n2c(N)c(C(=O)NCc3cccnc3)sc2=S)cc1	/	8.5	/
O=C(Nc1nnc(-c2ccc3c(c2)OCCO3)o1)c1ccc(Cc2ccccc2)cc1	59.0*	33.1	10.2
Cc1ccc(C)c(N=C2NC(=O)CS2)c1	-13.7	-0.9	/
Cc1cc(NC(=O)c2cc3n(n2)C(C(F)(F)F)CC(c2ccco2)N3)n(-c2ccccc2)n1 (stereo unspecified)	62.0*	6.4	44.2
O=C(CSc1ncn[nH]1)c1ccccc1	69.9*	5.3	67.1*
FC(F)(F)c1cccc(-c2noc(CN3CCOCC3)n2)c1	/	100.7	/
O=C1NN(c2ccccc2)C(=O)/C1=C\c1cccc(OC(=O)c2cccs2)c1	/	-9.3	/
CCCCn1c(-c2cccs2)nc2nc3ccccc3nc21	/	55.8	/
CCn1c(SCC(=O)Nc2nc(-c3ccccc3)cs2)nnc1-c1ccccc1O	15.2	-5.8	/
COc1ccccc1NC(=O)C1=C(C)NC(SCC(=O)c2ccc(C)cc2)=C(C#N)C1c1ccco1 (stereo unspecified)	58.9*	/	39.3
COc1ccccc1NC(=O)c1sc2ncn(Cc3ccc(C)cc3)c(=O)c2c1C	/	36.5	/
O=C(CCN1CCN(Cc2ccccc2)CC1)Nc1ccc(OCc2ccccc2)cc1	/	1.9	/
Nc1nnc(-c2ccc(F)cc2)s1	16.8	-9.8	/
COc1cccc(-n2nnnc2SCC(=O)NCCc2ccccc2)c1	70.1*	34.9	37.8
NC(=O)c1cc(Cc2ccccc2)sc1NC(=O)c1ccco1	88.9*	-2.8	31.1

Screens from PubChem.
